Compound activity (PubChem)
Rows were chosen to be rich in hits. Some 0.3% of all compounds tested hit in one or more screens of this group.
hcGAS lum – Primary biochemical luminescence assay for human cyclic GMP-AMP synthase inhibitors | Q8N884 | recombinant h-cGAS, ATP depletion, Kinase-Glo luminescence | inhibition, % at 12.5 µM | 290,000 compounds, 0.081% hits | AID 1259398, 2018
Target sequence (Q8N884 whole entry, looked up): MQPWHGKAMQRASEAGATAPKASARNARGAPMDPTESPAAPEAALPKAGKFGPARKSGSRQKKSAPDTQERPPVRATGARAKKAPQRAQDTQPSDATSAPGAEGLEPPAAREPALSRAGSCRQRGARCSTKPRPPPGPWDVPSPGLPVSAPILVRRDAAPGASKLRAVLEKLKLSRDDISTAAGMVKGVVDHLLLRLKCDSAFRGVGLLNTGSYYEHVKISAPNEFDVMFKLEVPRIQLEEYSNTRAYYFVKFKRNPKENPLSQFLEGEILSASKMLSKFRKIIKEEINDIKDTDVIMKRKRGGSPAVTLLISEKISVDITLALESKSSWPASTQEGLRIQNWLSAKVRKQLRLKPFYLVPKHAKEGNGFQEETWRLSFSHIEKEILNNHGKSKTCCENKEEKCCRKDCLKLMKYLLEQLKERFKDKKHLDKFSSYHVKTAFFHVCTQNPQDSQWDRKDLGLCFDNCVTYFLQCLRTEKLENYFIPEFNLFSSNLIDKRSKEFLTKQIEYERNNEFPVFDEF
mcGAS lum – cyclic GMP-AMP synthase inhibitors, mouse, primary biochemical chemiluminescence. Q8C6L5. recombinant cGAS, Kinase-Glo ATP depletion luminescence. inhibition, % at 12.5 µM. 160,000 compounds, 0.15% hits. AID 1259399, 2018
NPYLR7 ag – agonists of mosquito NPYLR7 receptor, primary screen, cell-based, Aedes aegypti, calcium fluorescence, mosquito biting behavior; Aedes aegypti neuropeptide Y-like receptor 7 (NPYLR7); HEK293T NPYLR7/Galpha15, GCaMP6s calcium fluorescence; activation, % at 10 µM; 270,000 compounds, 0.15% hits; AID 1259423, 2018; in the data active means activation above about 40%
A number is an active result; . = inactive; / = no result shown; ! = not active in a repeat. Unless noted, no stated cut-off is given here; in the data, active means inhibition above about 40%; inactive means the rest.

SMILES | hcGAS lum | mcGAS lum | NPYLR7 ag
COc1ccc2oc(=Nc3ccccc3OC)c(-c3nc4ccccc4[nH]3)cc2c1 | . | / | .
OC[C@H]1OC([S-])[C@H](O)[C@@H](O)[C@@H]1O.[Au+] (stereo partly specified) | 68 | 57 | .
COC(=O)c1ccc(COC(CN2CCN(C(=O)c3ccc(Cl)cc3)CC2)c2ccc(Cl)cc2)cc1 (stereo unspecified) | . | . | /
CCCc1nn2c(N)c(C=C3C=C(Cl)C(=O)C(Cl)=C3)c(=O)nc2s1 | . | 52 | 51
O=C(CN(CCCN1CCOCC1)C(=O)c1ccc(Cl)cc1)N(Cc1ccc(F)cc1)Cc1ccco1 | . | . | .
OC[C@H]1O[C@@H](n2cnc3c(NCc4ccco4)ncnc32)[C@H](O)[C@@H]1O | . | . | .
CC(C)(C)C1CCc2sc(C(=O)N3CCNC(=O)C3)cc2C1 (stereo unspecified) | . | 93 | .
COc1ccc(CCNC(=O)c2c(C)noc2-c2cccs2)cn1 | . | 68 | .
CCOCCCN1COc2ccc3c(c2C1)O/C(=C\c1cccc(OC)c1OC)C3=O | . | . | .
O=C(O)C1Nc2c(O)cccc2C2C=CCC12 (stereo unspecified) | . | . | .
O=C(O)C1Nc2ccc(Br)cc2C2C=CCC12 (stereo unspecified) | . | 85 | .
CCCCC(CC)CCC(CC(C)C)OS(=O)(=O)O (stereo unspecified) | 42 | / | .
CCOC(=O)[C@@H]1CN2CCN(C(=O)c3ccccc3)C[C@@H]2[C@H]1c1ccccc1 | . | . | .
O=c1oc2cc(O)ccc2cc1-c1nc2ccccc2s1 | . | . | 140
COc1cc(C=C(C#N)S(=O)(=O)c2ccc(F)cc2)cc(Br)c1O | . | / | 183
Cc1ncc(CNC(=O)N2CCC(C(C)C)CC2)s1 | . | / | .
COc1ccc2c(c1OC)C(=O)N(c1cccc(Cl)c1)C2=O | . | / | .
O=C(NCCN1CCCCC1)c1ccc(CSc2nc(Cl)cc(N3CCCC3)n2)cc1 | . | . | .
CCCCCCCCCCCCOS(=O)(=O)O | . | / | .
COc1cccc(OC)c1OCCCOc1ccc(Br)cc1Cl | . | / | .
N#Cc1ccc([N+](=O)[O-])c(O)c1 | . | / | .
COc1ccc(F)c(CC2(CCC(=O)N(C)Cc3nc4c(s3)CCCC4)CCC(=O)N2)c1 (stereo unspecified) | . | . | .
CC(C)CNC(=O)NC(=O)CN1CCN(C(=O)C2CC2)CC1 | . | . | .
CCOCCCN1COc2ccc3c(c2C1)O/C(=C\c1ccc(OC)cc1)C3=O | . | . | .
CC(C)C(=O)Nc1sc2c(c1-c1nc3ccccc3s1)CCN(C(C)C)C2 | 78 | 90 | 66
SMILES | hcGAS lum | mcGAS lum | NPYLR7 ag
COc1cc(NC(=O)c2ccco2)c(OC)cc1Cl | . | / | .
OC=c1ccc2cccc3nc(C(F)(F)F)nc1c23 | . | / | 77
CC1(Cc2ccc(C(=O)c3ccccc3)cc2)C(=O)Nc2c(Cl)ccc(Cl)c21 (stereo unspecified) | . | . | .
CO[C@@]1(NC(=O)CSCC#N)C(=O)N2C(C(=O)O)=C(CSc3nnnn3C)CSC21 (stereo partly specified) | . | / | 49!
CC(C)C(=O)Nc1sc2c(c1-c1nc3ccccc3s1)CCN(C)C2 | . | . | 49
O=C1C(Sc2ncn[nH]2)=CC(=NS(=O)(=O)c2ccccc2)c2ccccc21 | . | 51 | .
CCn1ccc(C(=O)N(CCCN2CCOCC2)c2nc3ccc(Cl)cc3s2)n1 | . | / | .
Cc1ccccc1CNc1ncnc2c1ncn2C1OC(CO)C(O)C1O (stereo unspecified) | . | . | 78
Cc1cnccc1NS(=O)(=O)c1cccc(Cl)c1C#N | . | . | .
Cc1cnc(C(=O)OCC(=O)C(C#N)c2nc(C)cs2)cn1 (stereo unspecified) | . | / | .
Nc1ccc(O)c(C(=O)O)c1 | . | / | .
O=C(NC(C(=O)N1CCCC1)C1CCN(C(=O)c2ccc(F)cc2)CC1)C1CC1 (stereo unspecified) | . | . | .
O=C(c1ccc(Cl)cc1OC1CCN(C2Cc3ccccc3C2)CC1)N1CCCCC1 | . | . | .
CCCC(=O)NC(N)=Nc1nc(C)c2cc(C)ccc2n1 | . | . | .
O=C(NCC(=O)N1CCC(n2c(=O)[nH]c3ccccc32)CC1)c1ccc2c(c1)OCO2 | . | / | .
COc1ccc(-c2cc3ccc4c(c3oc2=O)CN(Cc2cccnc2)CO4)c(OC)c1 | . | . | .
COc1cccc(CN2C(=O)c3cccc(N)c3C2=O)c1 | . | / | 43
